# aSyn UTR act – Activators via SNCA 5'UTR binding, MLPCN | activity score, % (tested at 7.5 µM), hits read low | alpha-synuclein 5'UTR reporter, activators screen | 300,000 compounds, 7.1% hits; in the data active means activity score below about -60%
# * marks the source's active call; other numbers are inactive results. Only a sample is shown.
SMILES,aSyn UTR act
CC(C)C1Oc2ccccc2C(=O)N(CC(=O)c2ccc3c(c2)OCCO3)C1=O (stereo not given),-224*
C/C(=N\Nc1ccc(C(F)(F)F)cn1)c1ccncc1,-148*
COc1ccc(-c2csc(N3CCC(c4ccccc4)C3)n2)cc1 (stereo not given),-114*
CCOc1ccc(NC(=O)CN(C)c2ccc(S(=O)(=O)N(C(C)C)C(C)C)cn2)cc1OCC,61
Cc1ccc(-c2cc(C(=O)N3CCN(c4ccc(F)cc4)CC3)c3ccccc3n2)o1,-96*
CCc1ccc(-c2cc(C(=O)N3N=C(C(F)F)CC3(O)C(F)F)c3ccccc3n2)cc1 (stereo not given),-68*
Cc1ccc(N2Cc3ccccc3C2=S)cc1,-154*
CSc1ccc(-c2sc(Nc3cccc4ccccc34)n[n+]2-c2ccccc2)cc1,-143*
COc1ccc(-c2csc(Nc3cc(C)ccn3)n2)cc1C,-155*
Cc1ccc(NC(=O)CCCC2CCCCC2)c(O)c1,-150*
Cc1ccc(C)c(NC(=S)NNC(=O)c2csc(C(C)C)c2)c1,-100*
O=[N+]([O-])c1ccc(F)cc1OCc1nc(-c2cccs2)no1,-177*
Cc1ccc(-c2cc3ccccc3nc2N)cc1,-93*
Cc1cc(N)n(-c2ccc3ccccc3c2)n1,-119*
CCN1/C(=C/C(C)=C/c2sc3ccccc3[n+]2CC)Sc2ccccc21,100
O=C(CSC(=S)N1CCSCC1)c1ccccc1,-94*
Cc1cc(C)n2nc(-c3cccc(Br)c3)cc2n1,-114*
COc1cccc(Oc2ccc(C(F)(F)F)cc2N)c1,-104*
Cc1ccccc1OCC(=O)N/N=C/c1ccc([N+](=O)[O-])o1,-68*
Cc1ccc(NC(=S)Nc2ccc3cn[nH]c3c2)cc1,-83*
CCOC(=O)C1(Cc2ccc(OC)cc2)CCN(C(=O)c2ccc3[nH]ccc3c2)CC1,-127*
CCCCNC(=O)C1CCN(Cc2ccc(OCc3ccccc3)c(OC)c2)CC1,-115*
COc1ccc(OCc2cc(C(=O)N3C[C@@H](C)O[C@@H](C)C3)no2)c(Cl)c1,-67*
Cc1cc(C(=O)CSc2ccc3c(c2)OCCO3)c(C)n1C1CC1,-126*
CCc1ccc(OCC(=O)Nc2ncn[nH]2)cc1,-87*
SMILES,aSyn UTR act
CC1(C)COCN1S(=O)(=O)c1ccc(C(=O)Nc2nnc(-c3ccc(Cl)s3)o2)cc1,92
Cc1nc(C(=O)NNC(=O)c2c(-c3c(Cl)cccc3Cl)noc2C)cs1,63
Cc1ccc(NC(=O)c2nnn(-c3ccc4c(c3)OCCO4)c2N)cc1,-149*
CN(C)c1ccc(/C=C/c2cccc[n+]2[O-])cc1,-101*
CCOC(=O)c1cnc(Nc2nc3ccccc3o2)nc1CSc1nnc(C)s1,-86*
COc1ccc(-c2nsc3c(N4CCCC4)ncnc23)cc1,70
O=C(CSc1nc(-c2ccc(F)cc2)cs1)NCCN1C(=O)CSC1=O,-62*
CCOC(=O)C1(C)C=C(Nc2cccc(OC)c2)C(=O)N1c1ccccc1 (stereo not given),-79*
Oc1[nH]c2ccccc2c1N=Nc1ccc(F)cc1,-171*
Cn1cnc2cc(NCc3ccccc3Cl)ccc21,-92*
Cc1ccc(-c2cn3nc(C)c(C)nc3n2)cc1,73
CCOC(=O)c1cnc(Nc2nc3ccccc3o2)nc1CSc1ncccn1,-100*
O=C(Nc1ccccn1)c1cc2ccccc2cc1O,-104*
O=C(NNC(=S)NC1CCCCC1)c1ccc2c(c1)OCO2,-78*
CCSc1ccc(-c2cccc([N+](=O)[O-])c2)nn1,-89*
CCOC(=O)c1ccc(NC(=O)C2C3CCC(C3)C2C(=O)O)cc1 (stereo not given),-62*
CCN(CC)c1cc(C)c2cc(NC(=O)c3ccccc3F)ccc2n1,-125*
Cc1snc2sc(C(=O)c3ccc(Br)cc3)c(N)c12,-101*
Clc1ccccc1-c1nnc(-c2ccc3c(c2)OCO3)o1,-82*
Cc1cccc(N/N=C/c2ccncc2)c1,-109*
O=C(NNS(=O)(=O)c1ccccc1[N+](=O)[O-])c1cccc([N+](=O)[O-])c1,-69*
Cn1c(SCC(=O)c2ccccc2)nnc1-c1cccc(N)c1,-62*
Oc1ccccc1C1NN=C(c2ccccc2)S1 (stereo not given),-80*
O=C(COn1nnc2ccccc21)N1CCN(Cc2ccccc2)CC1,-66*
Nc1ccc2nc(SCC(=O)Nc3ccc(N4CCOCC4)c(Cl)c3)sc2c1,-174*
SMILES,aSyn UTR act
Fc1ccc(Nc2nc3ccccc3s2)cc1,-207*
COc1ccc(C(=O)Nc2cccc3c2CCCC3)cc1,-132*
O=C(Nc1ccc2c(c1)OCCO2)c1c(F)cccc1F,-122*
CC(C)C(O)C1CCN(Cc2nc(-c3cccs3)no2)CC1 (stereo not given),-108*
c1ccc(OCCOc2ncnc3ccccc23)cc1,-184*
CCOC(=O)c1ccc(Nc2cnc3ccccc3n2)cc1,-176*
Cn1c(N)c(-c2nc3cccnc3n2C)sc1=S,-95*
Cc1nc(NC(=O)c2ccccc2O)sc1C,-128*
CCOc1ccc(NC(=O)c2cccc3c2C(=O)N(Cc2cccnc2)C3)cc1,-111*
COc1cc(/C=C/c2cc[n+](C)cc2)ccc1OCC(=O)Nc1ccccc1,-76*
Fc1ccccc1/C=N/n1cc(-c2ccccc2)[nH]c1=S,-85*
COc1ccc(C2=NOC(C(=O)NCc3ccco3)C2)cc1 (stereo not given),-77*
O=C(COc1ccc(/C=N/NC(=O)c2cc3ccccc3o2)cc1Cl)Nc1ccccc1,101
COc1cc(/C=N/NC(=O)c2ccccn2)ccc1OC(=O)c1ccc(Br)cc1,-84*
Cc1c2ccccc2nc2c(F)c(NC(C)C)c(F)c(F)c12,-106*
Cc1cc(C)c2[nH]c(C(=O)Nc3ccc4c(c3)OCO4)cc2c1,-66*
O=C(Nc1nccs1)c1cc2c(s1)CCCCC2,72
Cn1c(/C(C#N)=C/c2ccc(O)cc2)nc2ccccc21,-126*
COc1ccc(CC(=O)Nc2cc3oc4ccccc4c3cc2OC)cc1,-162*
Cc1cc(C)n(-c2nc(-c3cccc(Cl)c3)cs2)n1,-102*
CC(=O)c1cccc(NC(=O)c2cc(-c3ccc(C)cc3)on2)c1,-137*
Cc1cc(NC(=O)c2ccc([N+](=O)[O-])cc2)no1,-130*
COc1ccc2nc(NCc3cccnc3)sc2c1,-75*
Cc1cnc(NC(=O)COc2ccccc2)s1,-142*
O=C(Nc1ccc(S(=O)(=O)NCc2ccco2)cc1)c1ccc2ccccc2n1,-66*
SMILES,aSyn UTR act
COc1ccc(N2C(=O)c3ccccc3NC2c2ccc(OC)c(CSc3ccccn3)c2)cc1 (stereo not given),-89*
CCn1cc(Br)c(C(=O)Nc2ccc(OC)cc2)n1,-118*
O=C(Nc1cccnc1)c1cc2c(s1)-c1ccccc1OC2,-126*
c1ccc(CSc2cc3ccccc3[nH]2)cc1,-132*
COc1cc(C(=O)Nc2cccc(-c3nc4cc(C)ccc4o3)c2)cc(OC)c1OC,-162*
CO/N=C/c1ccc(Oc2ccc(C)cc2)nc1,-77*
COc1cccc(C(=O)c2cc3cc(Cl)ccc3[nH]2)c1,-147*
CC(C)(C)c1cc(NC(=O)c2cc(F)c(F)c(F)c2F)no1,-63*
COc1cc(/C=N/Nc2nc3ccccc3[nH]2)cc(OC)c1O,-100*
CCc1ccc(OCC(=O)O/N=C(\N)c2ccncc2)cc1,-99*
CN(C)c1ccc(-c2nnc(-c3ccc(S(=O)(=O)C(F)F)cc3)o2)cc1,-63*
Cc1cccc(C(=O)NCCc2ccccc2)c1,-112*
CCCc1cc(=O)n2c([nH]c3ccccc32)c1C#N,-70*
O=C(NC1=NCCS1)c1sc2cc(F)ccc2c1Cl,-191*
O=C(NCCc1ccccc1)c1cnc2sccn2c1=O,-90*
Oc1cccc(N2Cc3ccccc3C2)c1,-82*

# Screening results deposited in PubChem by Broad Institute.
